Measurements: PubChem BioAssay (NCATS)
Results filed as inconclusive are left out. Calls of active or inactive are those of the source. Unless noted, calls follow the shape of the dose curve; as a rule, active = well fitted curve in the direction sought with a large enough effect; inconclusive = small, poorly fitted or top-dose-only effect, or another doubt; inactive = no such curve, though single readings can be large; an effect the other way counts as inactive or inconclusive.

Assays:
[1] = biological target: Lysosomal acid glucosylceramidase (Homo sapiens) (UniProt P04062); test: Glucocerebrosidase-p2 (AID 348; in the data active = potency below about 10 µM; also: potency is read from the fitted curve at half-maximal effect); conditions: purified GBA, blue fluorogenic substrate, 40 min
Chain of Lysosomal acid glucosylceramidase (Homo sapiens) (P04062 whole entry, looked up): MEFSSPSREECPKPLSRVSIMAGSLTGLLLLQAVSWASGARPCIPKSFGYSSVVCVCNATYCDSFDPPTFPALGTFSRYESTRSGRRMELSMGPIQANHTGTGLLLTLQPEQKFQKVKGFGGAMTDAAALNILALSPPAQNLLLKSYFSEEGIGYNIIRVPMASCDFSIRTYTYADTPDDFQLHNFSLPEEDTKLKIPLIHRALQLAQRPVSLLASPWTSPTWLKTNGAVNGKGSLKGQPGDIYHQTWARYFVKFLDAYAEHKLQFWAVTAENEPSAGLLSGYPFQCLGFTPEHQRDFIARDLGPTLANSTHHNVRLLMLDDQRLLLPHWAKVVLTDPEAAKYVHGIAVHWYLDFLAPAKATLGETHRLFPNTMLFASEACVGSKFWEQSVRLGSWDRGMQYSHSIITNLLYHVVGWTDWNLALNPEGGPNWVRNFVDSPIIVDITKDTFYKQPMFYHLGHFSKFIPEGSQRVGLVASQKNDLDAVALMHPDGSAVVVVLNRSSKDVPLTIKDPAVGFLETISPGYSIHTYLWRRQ
How it was run: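 Normal human glucocerebrosidase (0.2 nM) with blue fluorogenic substrate (80 uM final) in citrate/phosphate pH 5.9 with 10mM sodium taurocholate, 0.01% tween-20; 40 min RT, NaOH/glycine stop; fluorescence Ex 365/Em 440; AC50 from a titration from 0.6 nM upwards.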

[2] = AP1 Signaling Pathway (AID 357; active = well fitted curve in either direction with a large enough effect, not every such curve was filed as active;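 also: ME-180 reporter cells stimulated with EGF at its EC50 level; % is scaled to controls: 0 for no effect and ±100 for the full control effect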); conditions: ME-180 AP-1-bla reporter, EGF-induced, beta-lactamase ratio, 5 h; at 7.69 µM (top of the series) unless noted
How it was run: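 AP-1-bla ME-180 cells, Opti-MEM + 0.5% dialyzed FBS, plated overnight 37 °C. Cpd titration + EC50 EGF, 5 h 37 °C. CCF4 2.5 h RT; ex 405, em 460/530 ratio → %activity, AC50.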

[3] = biological target: Cytochrome P450 1A2 (Homo sapiens) (UniProt P05177); test: p450-cyp1a2 (AID 410; calls by dose curve;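 also: -100% = full effect of reference inhibitor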)
Chain of Cytochrome P450 1A2 (Homo sapiens) (P05177 whole entry, looked up): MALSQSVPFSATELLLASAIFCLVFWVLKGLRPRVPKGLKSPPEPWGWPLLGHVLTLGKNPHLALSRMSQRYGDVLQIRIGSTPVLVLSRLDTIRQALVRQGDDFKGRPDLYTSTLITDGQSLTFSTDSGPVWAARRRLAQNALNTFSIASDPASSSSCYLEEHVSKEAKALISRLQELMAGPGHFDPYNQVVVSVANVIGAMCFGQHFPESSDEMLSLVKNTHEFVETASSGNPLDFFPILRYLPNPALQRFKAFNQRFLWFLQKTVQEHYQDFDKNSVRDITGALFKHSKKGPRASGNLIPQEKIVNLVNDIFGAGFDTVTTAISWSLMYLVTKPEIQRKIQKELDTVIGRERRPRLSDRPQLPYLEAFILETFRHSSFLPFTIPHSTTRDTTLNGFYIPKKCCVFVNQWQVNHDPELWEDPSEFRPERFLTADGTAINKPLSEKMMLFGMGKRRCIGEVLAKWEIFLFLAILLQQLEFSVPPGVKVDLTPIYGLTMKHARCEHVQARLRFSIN
How it was run: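 O-Demethylation of luciferin 6' methyl ether by human CYP1A2 is monitored as luciferase luminescence. Substrate sits at Km (100uM); enzyme is 20nM. Values are scaled to 57 uM furafylline as maximal inhibition.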

[4] = NFAT Signaling Pathway (AID 444; active = well fitted curve in either direction with a large enough effect, not every such curve was filed as active;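 also: carbachol stimulus at about its EC50 of 1 µM final; % is scaled to controls: 0 for no effect and ±100 for the full control effect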); conditions: Jurkat NFAT-bla M1, carbachol, beta-lactamase ratio, 5 h; at 7.69 µM (top of the series) unless noted
How it was run: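 Read-out: CCF4 FRET ratio (460 nm/530 nm) after 1 h RT dye loading, used for %activity and AC50 from titration series. Cells: Jurkat NFAT-β-lactamase/M1 line, treated with compound plus 1 uM carbachol for 5 h, 37 °C.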

[5] = Stat Signaling Pathway (AID 446; active = well fitted curve in either direction with a large enough effect, not every such curve was filed as active;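 also: ME-180 cervical cancer cells given 40 pM IL-6 alongside compound; SIE-controlled beta-lactamase reporter measured as 460/530 nm FRET emission ratio; % is scaled to controls: 0 for no effect and ±100 for the full control effect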); conditions: ME-180 (cervical carcinoma) SIE beta-lactamase reporter, IL-6 stimulated, 5 h; at 7.69 µM (top of the series) unless noted
How it was run: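 FRET read-out (405 nm excitation, 460/530 nm emission) of a beta-lactamase reporter under a STAT-inducible element in ME-180 cervical carcinoma cells. Cells with compound receive 40 pM IL-6 for 5 h. Values are normalised to AC90 stimulation and AC90 JAK-inhibitor controls.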

[6] = biological target: Glucocorticoid receptor (Homo sapiens) (UniProt P04150); test: GR-GFP Redistribution (AID 450;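 active = compounds whose dose series gives a full or clear partial fitted curve of increased nuclear translocation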; also: potency is read from the fitted curve at half-maximal effect); conditions: U2OS GR-GFP nuclear translocation, laser cytometry, 2 h
Chain of Glucocorticoid receptor (Homo sapiens) (P04150 whole entry, looked up, the tested form may be a part): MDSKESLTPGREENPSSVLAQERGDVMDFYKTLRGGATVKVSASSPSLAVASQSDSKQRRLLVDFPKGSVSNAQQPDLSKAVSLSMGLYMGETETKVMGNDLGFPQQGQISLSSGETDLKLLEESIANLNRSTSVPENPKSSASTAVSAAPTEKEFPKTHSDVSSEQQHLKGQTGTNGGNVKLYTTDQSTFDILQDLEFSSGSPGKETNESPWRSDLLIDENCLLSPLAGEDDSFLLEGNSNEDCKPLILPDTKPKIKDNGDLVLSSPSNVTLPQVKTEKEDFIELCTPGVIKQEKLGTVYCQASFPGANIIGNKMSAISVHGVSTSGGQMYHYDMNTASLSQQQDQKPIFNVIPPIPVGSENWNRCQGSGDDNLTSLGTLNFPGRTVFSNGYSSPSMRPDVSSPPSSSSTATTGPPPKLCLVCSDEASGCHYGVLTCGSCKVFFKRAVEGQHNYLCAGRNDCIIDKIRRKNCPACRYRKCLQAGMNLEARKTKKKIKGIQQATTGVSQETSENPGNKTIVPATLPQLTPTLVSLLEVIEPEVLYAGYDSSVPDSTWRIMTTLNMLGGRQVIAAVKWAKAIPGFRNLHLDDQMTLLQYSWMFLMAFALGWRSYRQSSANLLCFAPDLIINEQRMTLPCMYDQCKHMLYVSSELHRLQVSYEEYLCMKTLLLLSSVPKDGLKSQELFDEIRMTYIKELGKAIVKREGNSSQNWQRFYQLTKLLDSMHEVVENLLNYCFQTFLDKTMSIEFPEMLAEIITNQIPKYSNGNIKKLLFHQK

[7] = biological target: Glucocorticoid receptor (Homo sapiens) (UniProt P04150); test: GR-EFC Redistribution (AID 451; calls by dose curve; also: potency is read from the fitted curve at half-maximal effect); conditions: CHO-K1 GR-EFC translocation, beta-gal luminescence, 2 h
How it was run: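 Translocation of GR-ED fusion to nuclear EA restores b-gal, read by luminescence after 1 h room-temperature detection. Engineered CHO-K1 biosensor cells, 1,000/well, exposed 2 h at 37 C to titrations up to 46 uM final.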

[8] = biological target: Mitogen-activated protein kinase 10 (Mus musculus) (UniProt Q61831); test: JNK3 AlphaScreen Assay (AID 530; active = well fitted curve in either direction with a large enough effect, not every such curve was filed as active;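 also: kinase came from lysate of stimulated human HepG2 cells; signal reports phosphorylation of biotinylated GST-cJun 1-79 at Ser73 with 10 µM ATP; % is scaled to controls: 0 for no effect and ±100 for the full control effect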)
How it was run: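 qHTS titrations with 15 min compound pre-incubation before adding ATP (10 uM final). Read-out: AlphaScreen of Ser73-phosphorylated biotin-GST-cJun using HepG2 lysate JNK3 activated by IL-1β and TNFα.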

[9] = biological target: 3',5'-cyclic-AMP phosphodiesterase 4B (Homo sapiens) (UniProt Q07343); test: qHTS Assay for Inhibitors of PDE-IV (AID 607; active = well fitted activation curve with a large enough effect in the main read-out, with a control signal flat, not every such curve was filed as active; also: % of control where 0% means no effect)
Chain of 3',5'-cyclic-AMP phosphodiesterase 4B (Homo sapiens) (Q07343 whole entry, looked up): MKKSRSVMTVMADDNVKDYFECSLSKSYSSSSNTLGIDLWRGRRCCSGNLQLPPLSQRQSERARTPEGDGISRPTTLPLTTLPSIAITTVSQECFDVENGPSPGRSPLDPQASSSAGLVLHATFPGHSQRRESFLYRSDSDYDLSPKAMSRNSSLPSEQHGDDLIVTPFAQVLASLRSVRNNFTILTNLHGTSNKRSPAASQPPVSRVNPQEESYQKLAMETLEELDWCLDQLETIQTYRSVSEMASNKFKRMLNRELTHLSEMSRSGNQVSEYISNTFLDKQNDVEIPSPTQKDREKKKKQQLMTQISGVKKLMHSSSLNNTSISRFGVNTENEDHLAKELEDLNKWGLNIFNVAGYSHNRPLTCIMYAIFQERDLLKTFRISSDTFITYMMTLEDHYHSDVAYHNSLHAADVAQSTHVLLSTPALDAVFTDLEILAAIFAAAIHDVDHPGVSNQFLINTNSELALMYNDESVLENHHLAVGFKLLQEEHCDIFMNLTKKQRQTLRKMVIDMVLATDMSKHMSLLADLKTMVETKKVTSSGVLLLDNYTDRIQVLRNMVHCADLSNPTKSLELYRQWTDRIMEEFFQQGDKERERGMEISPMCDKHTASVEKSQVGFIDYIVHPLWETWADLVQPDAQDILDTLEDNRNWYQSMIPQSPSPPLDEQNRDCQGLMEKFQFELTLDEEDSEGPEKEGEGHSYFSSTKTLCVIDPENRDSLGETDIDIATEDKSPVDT
How it was run: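 Cell-based read-out of cAMP via a modified cyclic nucleotide-gated channel and membrane potential dye (535/590 nm) in HEK293 cells expressing PDE4 endogenously. Compounds tested up to 22.9 uM final; 100 uM RO 20-1724 reference.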

[10] = biological target: ATP-dependent 6-phosphofructokinase (Trypanosoma brucei brucei) (UniProt O15648); test: qHTS Assay to Find Inhibitors of T. brucei phosphofructokinase: hit validation (AID 492961)
Chain of ATP-dependent 6-phosphofructokinase (Trypanosoma brucei brucei) (O15648 whole entry, looked up): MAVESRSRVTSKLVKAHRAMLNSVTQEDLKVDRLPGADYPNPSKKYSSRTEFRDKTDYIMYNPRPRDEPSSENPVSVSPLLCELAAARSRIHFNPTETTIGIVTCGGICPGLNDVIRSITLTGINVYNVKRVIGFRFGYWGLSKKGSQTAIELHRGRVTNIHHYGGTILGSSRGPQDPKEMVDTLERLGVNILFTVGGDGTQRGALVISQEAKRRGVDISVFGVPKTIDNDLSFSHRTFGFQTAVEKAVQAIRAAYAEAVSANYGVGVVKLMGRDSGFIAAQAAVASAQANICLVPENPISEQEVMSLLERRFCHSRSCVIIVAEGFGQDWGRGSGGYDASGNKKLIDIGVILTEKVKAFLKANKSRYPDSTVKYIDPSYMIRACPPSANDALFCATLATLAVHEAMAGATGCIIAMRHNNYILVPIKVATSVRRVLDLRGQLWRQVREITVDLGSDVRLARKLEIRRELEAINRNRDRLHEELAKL
How it was run: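 In this biochemical qHTS validation, titrated compounds were tested against 1.25 nM PFK with 0.1 mM ATP and 0.5 mM F6P. Percent activity came from controls lacking or containing enzyme.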

[11] = biological target: Luciferin 4-monooxygenase (Photinus pyralis) (UniProt P08659); test: Biochemical firefly luciferase enzyme assay for NPC (AID 624030);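 also: purified P. pyralis luciferase at 10 nM with luciferin and ATP substrate; 0% = DMSO and -100% = full luciferase inhibition by PTC124 control; nearly all actives have a fitted effect of over 70% in size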
Chain of Luciferin 4-monooxygenase (Photinus pyralis) (P08659 whole entry, looked up): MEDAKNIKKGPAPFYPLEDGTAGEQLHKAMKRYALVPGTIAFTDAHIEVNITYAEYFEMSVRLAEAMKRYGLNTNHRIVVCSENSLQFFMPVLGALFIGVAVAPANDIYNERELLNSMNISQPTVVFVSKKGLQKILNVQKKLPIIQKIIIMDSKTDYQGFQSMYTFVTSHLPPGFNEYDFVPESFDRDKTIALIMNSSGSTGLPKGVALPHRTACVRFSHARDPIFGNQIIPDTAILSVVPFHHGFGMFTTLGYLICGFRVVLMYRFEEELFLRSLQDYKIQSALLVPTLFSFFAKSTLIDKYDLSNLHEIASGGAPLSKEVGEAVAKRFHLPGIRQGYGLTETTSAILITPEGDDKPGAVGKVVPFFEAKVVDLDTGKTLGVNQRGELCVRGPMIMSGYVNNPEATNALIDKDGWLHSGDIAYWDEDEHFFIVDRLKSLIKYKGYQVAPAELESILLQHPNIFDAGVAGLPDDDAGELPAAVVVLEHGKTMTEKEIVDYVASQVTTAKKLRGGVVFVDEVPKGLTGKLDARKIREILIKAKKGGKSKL
How it was run: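 Direct inhibition of firefly luciferase enzyme (10 nM final, 50 mM Tris Acetate) assessed by luminescence within 5 minutes. Percent activity scaled between DMSO and PTC124 positive control, with concentration-effect curves classified by fit quality and response.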

[12] = S16 Schwann cell PMP22 intronic element beta-lactamase assay (AID 624044; calls by dose curve;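 also: 0% = DMSO and -100% = potassium clavulanate positive control; nearly all actives have a fitted effect of over 15% in size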)
How it was run: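 Beta-lactamase reporter under a PMP22 intronic regulatory element in stable S16 rat Schwann cells; 24 h compound exposure. 460 nm blue signal normalized between DMSO (0%) and potassium clavulanate, with 535 nm FRET tracking viability; curves classed by r2 and response.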

[13] = qHTS profiling for inhibitors of Plasmodium falciparum proliferation (AID 504749); also: nearly all actives have a fitted effect of over 60% in size; also: potency is read from the fitted curve at half-maximal effect;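 as to activity, negative = inhibition: 0% = DMSO vehicle and full inhibition = artemisinin control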; conditions: P. falciparum in erythrocytes, SYBR Green DNA, 72 h, at 28.7 µM (top of the series)
How it was run: (§1)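 SYBR Green fluorescence of parasite DNA, read after lysis and overnight dark incubation, measured growth over 72 h in erythrocyte culture at 0.3% parasitemia and 2.5% hematocrit. Data normalised to DMSO and 0.29 uM artemisinin, with plate-drift correction.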

[14] = tested on: 7G8; test: as above; conditions: P. falciparum in erythrocytes, SYBR Green DNA, 72 h; series mostly up to 28.7 µM
How it was run: as §1

[15] = tested on: AA1029; test: as above; conditions: P. falciparum in erythrocytes, SYBR Green DNA, 72 h; series mostly up to 28.7 µM
How it was run: as §1

[16] = tested on: AS120; test: as above; conditions: P. falciparum in erythrocytes, SYBR Green DNA, 72 h; series mostly up to 28.7 µM
How it was run: as §1

[17] = tested on: ATS95; test: as above; conditions: P. falciparum in erythrocytes, SYBR Green DNA, 72 h; series mostly up to 28.7 µM
How it was run: as §1

[18] = tested on: C2A; test: as above; conditions: P. falciparum in erythrocytes, SYBR Green DNA, 72 h; series mostly up to 28.7 µM
How it was run: as §1

[19] = tested on: CP185; test: as above; conditions: P. falciparum in erythrocytes, SYBR Green DNA, 72 h; series mostly up to 28.7 µM
How it was run: as §1

[20] = tested on: CP192; test: as above; conditions: P. falciparum in erythrocytes, SYBR Green DNA, 72 h; series mostly up to 28.7 µM
How it was run: as §1

[21] = tested on: CP194; test: as above; conditions: P. falciparum in erythrocytes, SYBR Green DNA, 72 h; series mostly up to 28.7 µM
How it was run: as §1

[22] = tested on: CP201; test: as above; conditions: P. falciparum in erythrocytes, SYBR Green DNA, 72 h; series mostly up to 28.7 µM
How it was run: as §1

[23] = tested on: CP203; test: as above; conditions: P. falciparum in erythrocytes, SYBR Green DNA, 72 h; series mostly up to 28.7 µM
How it was run: as §1

[24] = tested on: CP211; test: as above; conditions: P. falciparum in erythrocytes, SYBR Green DNA, 72 h; series mostly up to 28.7 µM
How it was run: as §1

[25] = tested on: CP215; test: as above; conditions: P. falciparum in erythrocytes, SYBR Green DNA, 72 h; series mostly up to 28.7 µM
How it was run: as §1

[26] = tested on: CP217; test: as above; conditions: P. falciparum in erythrocytes, SYBR Green DNA, 72 h; series mostly up to 28.7 µM
How it was run: as §1

[27] = tested on: CP237; test: as above; conditions: P. falciparum in erythrocytes, SYBR Green DNA, 72 h; series mostly up to 28.7 µM
How it was run: as §1

[28] = tested on: CP238; test: as above; conditions: P. falciparum in erythrocytes, SYBR Green DNA, 72 h; series mostly up to 28.7 µM
How it was run: as §1

C[C@]12CC[C@H]3c4ccc(O)cc4CC[C@@H]3[C@H]1CC[C@@H]2OC(=O)CCC1CCCC1
active: Potency [14] 4.47 µM | Potency [27] 8.91 µM
inactive: Potency [1] > 11.4 µM | activity change, negative = inhibition [2] -8.48% | Potency [3] | activity change, negative = inhibition [4] -0.474% | activity, negative = inhibition [5] 1.67% | Potency [6] > 46 µM | Potency [7] > 9.22 µM | Potency [8] | Potency [9] | outcome [10] | outcome [11] | outcome [12] | activity, negative = inhibition ([13]; parasite line A) 5.91% | activity, negative = inhibition ([13]; parasite line B) 2.07% | Potency [15] | Potency [16] | Potency [17] | Potency [18] | Potency [19] | Potency [20] | Potency [21] | Potency [22] | Potency [23] | Potency [24] | Potency [25] | Potency [26] | Potency [28]
